{
  "source": "PubChem BioAssay (Tox21)",
  "note": "A number with no mark means an inactive call. Activity calls are given as the source filed them. The call rests on the fitted dose curve; in most records, active means well fitted curve in the direction sought with a large enough effect in the repeat runs; inconclusive means weak or mixed curves; inactive means flat fitted curve, though single readings scatter. On the % scale 0 is the no-effect control and ±100 the full control effect.",
  "data": [
    {"assay": "qHTS assay to test for compound auto fluorescence at 535 nm (green) in HepG2 cells (AID 720675)", "conditions": "green autofluorescence 485/535 nm, 1 h; series mostly up to 91.3 µM; fluorescence, % of fluorescein control: at the top concentration", "description": "National Center for Advancing Translational Sciences [NCATS]\nNIH Chemical Genomics Center [NCGC]\nU.S. Environmental Protection Agency [EPA]\nNational Institutes of Environmental Health Sciences [NIEHS]\nNational Toxicology Program [NTP]\nU.S. Food and Drug Administration [FDA]\nCompound auto fluorescence often interferes with screening of the compound library against various biological targets and signaling pathways. Some of these compounds may have fluorophoric properties. Such properties may interfere with the assay outputs resulting in false positives and/or negatives. To decrease such complications and ensure the compound activities are relevant in terms of biological response, the Tox21 10K compound library was screened for auto fluorescence.\nFrom the fluorophores used as reporter signals in our screening assays, the auto fluorescence equivalencies of compounds against three fluorophores have been evaluated: Triamterene, Fluorescein and Rose Bengal sodium for blue, green and red fluorescence, respectively. The fluorescence intensities were measured using Excitation/Emission wavelengths at 405/460nm, 485/535nm and 540/590nm for blue, green and red labels, respectively. This assay includes the green fluorescence data.\nTox21 Assay Protocol Summary:\n2,000 HepG2 cells in 5 uL of culture medium (MEM containing 10% FBS) per well were dispensed into black wall/clear bottom 1536-well plates using a Multidrop Combi Dispenser (ThermoFisher Scientific, Waltham, MA). The assay plates were incubated overnight at 37 C to allow cell attachment to the well bottom, followed by the transfer of 23 nL compound or DMSO vehicle by a pintool work station (Kalypsys , San Diego, CA). After the assay plates were incubated for 1 hr at 37 C and 5% CO2, fluorescence intensities in the assay plates were measured by an Envision (PerkinElmer, Shelton, CT) plate reader using three labels for measuring blue, green and red fluorescence at […] 460, 535 and 590 nm respectively.", "values": [
      {"smiles": "N#Cc1cc2ccccc2c2ccccc12", "fluorescence, % of fluorescein control": "-0.02%"},
      {"smiles": "O=C(O)COC(=O)Cc1ccccc1Nc1c(Cl)cccc1Cl", "fluorescence, % of fluorescein control": "-0.151% [at 18.6 µM]"},
      {"smiles": "CC(C(=O)O)c1ccc(C(=O)c2ccccc2)s1", "note": "(stereo not given)", "fluorescence, % of fluorescein control": "-0.0168% [at 18.6 µM]"},
      {"smiles": "CCCCOC(O)CC", "note": "(stereo not given)", "fluorescence, % of fluorescein control": "-0.0546%"},
      {"smiles": "Oc1ccc(C(O)CNCCCCCCNCC(O)c2ccc(O)c(O)c2)cc1O", "note": "(stereo not given)", "fluorescence, % of fluorescein control": "0.0053% [at 46 µM]"},
      {"smiles": "CCCC(=O)OCC", "fluorescence, % of fluorescein control": "-0.022%"},
      {"smiles": "C=C(C)C(=O)OCCN(C)C", "fluorescence, % of fluorescein control": "-0.107%"},
      {"smiles": "CC(=O)O[C@H]1C[C@@H]2CC[C@@H]3[C@H](CC[C@@]4(C)[C@H]3C[C@H]([N+]3(C)CCCCC3)[C@@H]4OC(C)=O)[C@@]2(C)C[C@@H]1N1CCCCC1", "fluorescence, % of fluorescein control": "-0.164% [at 46 µM]"},
      {"smiles": "CCOC(=O)C1=NN(c2ccccc2)C(=O)C1", "fluorescence, % of fluorescein control": "-0.0073%"},
      {"smiles": "CCCCCCCCN(C)C", "fluorescence, % of fluorescein control": "0.0012%"},
      {"smiles": "CC1(C)CCC(C)(C)c2cc(NC(=O)c3ccc(C(=O)O)cc3)ccc21", "fluorescence, % of fluorescein control": "-0.0029% [at 46 µM]"},
      {"smiles": "O=C(O)c1cccc(N(Cc2cccnc2)c2ccc(OC(F)F)c(OC(F)F)c2)c1", "fluorescence, % of fluorescein control": "-0.0117%"},
      {"smiles": "O=C(c1ccccc1)c1ccc2n1CCC2C(=O)O", "note": "(stereo not given)", "outcome": "inactive"},
      {"smiles": "CCCc1ccccc1", "fluorescence, % of fluorescein control": "-0.0566%"},
      {"smiles": "CC1(C)[C@H]2CC[C@]1(C)[C@H](O)C2", "outcome": "inactive"},
      {"smiles": "c1ccc(-c2nc[nH]c2-c2ccccc2)cc1", "fluorescence, % of fluorescein control": "-0.0281% [at 46 µM]"},
      {"smiles": "CNS(=O)(=O)Cc1ccc2[nH]cc(CCN(C)C)c2c1", "fluorescence, % of fluorescein control": "-0.0178% [at 46 µM]"},
      {"smiles": "CC(C)=CCCC(C)CC=O", "note": "(stereo not given)", "fluorescence, % of fluorescein control": "0.0464%"},
      {"smiles": "C#CCOC(=O)[C@@H](C)Oc1ccc(Oc2ncc(Cl)cc2F)cc1", "fluorescence, % of fluorescein control": "0.059%"},
      {"smiles": "O=[N+]([O-])c1cc[n+]([O-])cc1", "fluorescence, % of fluorescein control": "0.0325%"},
      {"smiles": "c1ccc(CNCc2ccccc2)cc1", "fluorescence, % of fluorescein control": "-0.0358%"},
      {"smiles": "CC(Cc1cccc(C(F)(F)F)c1)NCCOC(=O)c1ccccc1", "note": "(stereo not given)", "fluorescence, % of fluorescein control": "-0.0456% [at 46 µM]"},
      {"smiles": "CC(=O)c1c(C)c([N+](=O)[O-])c(C(C)(C)C)c([N+](=O)[O-])c1C", "fluorescence, % of fluorescein control": "-0.139%"},
      {"smiles": "OCC1CC2CC1C1CCC(CO)C21", "note": "(stereo not given)", "fluorescence, % of fluorescein control": "0.085%"},
      {"smiles": "CN(C(=O)CCCOc1ccc2[nH]c(=O)ccc2c1)C1CCCCC1", "fluorescence, % of fluorescein control": "-0.129% [at 46 µM]"},
      {"smiles": "Cc1c(Cn2ccnc2)c2ccccc2n1CCC(=O)O", "fluorescence, % of fluorescein control": "-0.109% [at 46 µM]"},
      {"smiles": "CCN(CC)CCOC(=O)C1(c2ccccc2)CCCC1", "fluorescence, % of fluorescein control": "-0.0002% [at 46 µM]"},
      {"smiles": "Cc1ccc(C(C)c2ccc(C)c(C)c2)cc1C", "fluorescence, % of fluorescein control": "-0.0145%"},
      {"smiles": "COC(=O)C(C)=O", "fluorescence, % of fluorescein control": "-0.175%"},
      {"smiles": "Cc1cc(O)ccc1N", "fluorescence, % of fluorescein control": "1.87%"},
      {"smiles": "O=CNc1ccccc1", "fluorescence, % of fluorescein control": "-0.107%"},
      {"smiles": "O=[N+]([O-])c1cccc(Cl)c1Cl", "fluorescence, % of fluorescein control": "0.118%"},
      {"smiles": "CCCCCCCCCO", "fluorescence, % of fluorescein control": "-0.0087%"},
      {"smiles": "O=C(/C=C/c1ccc(O)c(O)c1)O[C@@H]1C[C@](O)(C(=O)O)C[C@@H](O)[C@H]1O", "fluorescence, % of fluorescein control": "0.0161% [at 95.7 µM]"},
      {"smiles": "Cc1ccc2c(ccc3ccccc32)c1", "fluorescence, % of fluorescein control": "0.0133%"},
      {"smiles": "CC[C@H](C)[C@@H](C(=O)O)n1sc2ccccc2c1=O", "fluorescence, % of fluorescein control": "0.0455%"},
      {"smiles": "CC(=O)[C@@]1(O)CC[C@H]2[C@@H]3C[C@H](C)C4=CC(=O)CC[C@]4(C)[C@H]3CC[C@@]21C", "fluorescence, % of fluorescein control": "0.16% [at 46 µM]"},
      {"smiles": "COc1ccc(C(C)=O)cc1", "fluorescence, % of fluorescein control": "0.102% [at 95.7 µM]"},
      {"smiles": "O=S(=O)(O)c1ccc(O)c2ncccc12", "fluorescence, % of fluorescein control": "-0.0001%"},
      {"smiles": "CC(C)c1cccc(C(C)C)c1NC(=O)NS(=O)(=O)c1cc(C(C)(C)O)co1", "fluorescence, % of fluorescein control": "0.0559%"}
    ]}
  ]
}
